# PPC-1+TRAIL kill: compounds killing PPC-1 cancer cells with TRAIL present, primary screen, TRAIL potentiator project, ATPLite luminescence, uHTS | PPC-1 cells + TRAIL, ATPLite viability luminescence | cell killing (% activity), % at 4 µM or 5 µM | 220,000 tested, 0.41% active | AID 1443, 2008;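 active means cell killing above 50% in the first pass at 4 µM, then a duplicate retest at 5 µM averaging 50% or more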;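 further: plate controls were cells with TRAIL plus DMSO for no effect and medium-only wells lacking cells for full effect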
# SENP7 inh: SENP7 protease inhibitors, primary screen, biochemical, luminescence, uHTS; recombinant SENP7, Z-RLRGG-aminoluciferin luminescence, 40 min; Sentrin-specific protease 7 (Homo sapiens), Q9BQF6; inhibition, % at 5 µM; 330,000 tested, 1.5% active;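 active means inhibition above about 50% at the single test dose, limit read from the data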;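 further: plate controls were DMSO with enzyme for no effect and no enzyme buffer wells for full effect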
# Target sequence (Q9BQF6 706-1050 limits assumed): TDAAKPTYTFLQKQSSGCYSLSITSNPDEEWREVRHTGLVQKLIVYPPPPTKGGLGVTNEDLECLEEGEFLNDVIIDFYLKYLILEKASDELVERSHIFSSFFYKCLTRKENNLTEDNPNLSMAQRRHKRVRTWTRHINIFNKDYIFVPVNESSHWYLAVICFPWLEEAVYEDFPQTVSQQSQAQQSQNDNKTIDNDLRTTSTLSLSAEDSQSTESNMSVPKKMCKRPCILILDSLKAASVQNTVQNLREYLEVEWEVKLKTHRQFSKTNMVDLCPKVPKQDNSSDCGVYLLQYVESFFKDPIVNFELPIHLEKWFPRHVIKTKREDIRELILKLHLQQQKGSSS
# C8 TRAIL sens: viability loss with TRAIL in NB7+C8 cells, primary screen, TRAIL sensitizer project, cell-based, ATPlite luminescence; inhibition (viability loss, TRAIL sensitization), % at 10 µM; 360,000 tested, 1% active; AID 624354, 2012;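 active means compounds causing at least 50% loss of cell viability in the single-dose screen, relative to plate controls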
# SENP6 inh: SENP6 protease inhibitors, primary screen, biochemical, luminescence, uHTS; Sentrin-specific protease 6 (Homo sapiens), Q9GZR1; Recombinant SENP6 catalytic domain, aminoluciferin luminescence; inhibition, % at 10 µM; 330,000 tested, 1.8% active; AID 2599, 2010;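 active means inhibition above about 50% at the single tested dose, limit read from the data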;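 further: plate controls were DMSO wells with enzyme for no effect and DMSO wells lacking enzyme for full effect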
# SENP8 block-1: SENP8 protease inhibitors, primary screen, biochemical, luminescence. inhibition, % at 10 µM. Sentrin-specific protease 8 (Homo sapiens), Q96LD8. purified SENP8, Z-RLRGG-aminoluciferin cleavage. 330,000 tested, 1.2% active; in the data active means inhibition above about 50%
# Target sequence (Q96LD8 whole entry, looked up): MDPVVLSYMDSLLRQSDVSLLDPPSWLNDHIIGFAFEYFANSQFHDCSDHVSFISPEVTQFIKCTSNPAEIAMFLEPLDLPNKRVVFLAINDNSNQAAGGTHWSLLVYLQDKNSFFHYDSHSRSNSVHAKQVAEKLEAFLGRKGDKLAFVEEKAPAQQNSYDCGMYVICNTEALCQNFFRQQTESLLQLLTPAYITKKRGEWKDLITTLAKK
# SENP8 block-2: human SENP8 protease inhibitors, primary screen, biochemical, fluorescence, Nedd8 protein substrate, uHTS. inhibition, % at 20 µM. 360,000 tested, 0.64% active. recombinant SENP8. Sentrin-specific protease 8 (Homo sapiens), Q96LD8; in the data active means inhibition mostly above about 40%, no sharp cut-off; inactive means mostly below about 27%
# * marks the source's active call; other numbers are inactive results; . = not tested or not shown. Compounds with a hit are over-represented: about 3% of the library has one in this group of screens.
SMILES,PPC-1+TRAIL kill,SENP7 inh,C8 TRAIL sens,SENP6 inh,SENP8 block-1,SENP8 block-2
COC(=O)c1cc(OCC(=O)Nc2ccc3c(c2)CCC3)cc(C(=O)OC)c1,.,7,94*,4,3,4
Cc1ccc(C(=O)N/C(=C\c2ccccc2)C(=O)NCCN2CCOCC2)cc1,.,3,-27,5,-4,2
CCN(CC)c1ccc(/C=C(\C#N)c2ccccn2)cc1,62*,88*,81*,84*,88*,2
Cc1cc2nc(-c3ccc(SCC(=O)Nc4nccs4)nc3)[nH]c2cc1C,25,.,59*,.,.,-300
CC(=O)n1cc(N(C(=O)CCl)c2ccccc2)c2ccccc21,18,-10,95*,-7,-5,-9
O=c1[nH]cnc2c1ncn2[C@@H]1C[C@@H](O)[C@H](CO)O1,.,7,-18,-11,-3,-27
CC(C)Cc1nc2c(nnn2Cc2ccccc2F)c(=O)[nH]1,3,-2,1,-11,2,-11
CC(C)(C)OC(=O)NCCCC[C@H](NC(=O)c1nc[nH]c1C(=O)NC(c1ccccc1)c1ccccc1)C(=O)OC(C)(C)C,5,-12,53*,-14,-8,11
Nc1nn2c(-c3ccccc3)cc(=O)[nH]c2c1N=Nc1ccc(Br)cc1,40,.,5,.,.,41*
OC(c1ccccc1)(c1ccccc1)C1CCN(CCCOc2ccc3c(c2)CCCC3)CC1,.,.,66*,.,.,13
Cc1ccc(OCCSCc2nnc(NC(=O)Nc3cccc(Cl)c3)s2)cc1,32,3,52*,-4,-7,6
Cc1cccc(Cn2ncc(Cl)c(Cl)c2=O)c1,10,-9,54*,-17,-13,9
CCOc1ccc(C(=O)Nc2cccc([N+](=O)[O-])c2)cc1Br,11,56*,5,8,-1,15
CCC(=O)N(c1nnc(SCC(=O)NN2C(=O)NC3(CCCCC3)C2=O)s1)C1CC1,.,-1,17,6,-15,-6
CCn1c(C)nc2cc(NC(=O)Nc3cccc(C(C)=O)c3)ccc21,.,-1,56*,9,1,17
O=C(Nc1c(-c2ccc(Cl)cc2)[nH][nH]c1=O)c1ccccn1,.,.,-1,.,.,21
NC1=NC[C@H](CC2CCCCC2)N1CCc1cc(C(F)(F)F)cc(C(F)(F)F)c1,12,2,60*,-10,-1,11
Cc1ccc(C(=O)N/N=C/c2ccc3c(c2)OCO3)o1,15,59*,36,61*,36,-125
ClN=C1C=CC=CC1=NCl,.,.,0,.,.,38*
NC(=S)Nc1cc2ccccc2c2ccccc12,8,-7,0,9,7,-127
CC1=NN(C(N)=S)C(=O)C1N=Nc1c(C)cc(C)cc1C (centres undefined),9,1,0,16,-8,26
N#Cc1c(NC(=S)NC(=O)c2ccccc2)sc2c1CCC2,24,8,0,0,-1,12
Cc1cc(C=O)c(C)n1-c1ccc(NC2CCCC2)c([N+](=O)[O-])c1,.,5,32,-10,0,42*
COc1ccc(C(=O)NCCN(C)C)c2nc3ccccc3cc12,.,.,51*,.,.,-7
O=C(OCc1ccccc1)c1ccccc1O,.,40,.,15,22,.
SMILES,PPC-1+TRAIL kill,SENP7 inh,C8 TRAIL sens,SENP6 inh,SENP8 block-1,SENP8 block-2
Cc1nn(Cc2c(F)c(F)c(F)c(F)c2F)c(C)c1NC(=O)c1cccc(COc2ccc(Cl)cc2)c1,12,-11,8,-6,-15,6
O=C(N/N=C/c1ccc(Br)cc1)c1ccc(Br)o1,16,77*,33,86*,65*,19
COc1ccc(CN2C(=O)CN(S(C)(=O)=O)CC2(C)C(=O)NC(C)C)cc1 (centres undefined),.,.,-14,.,.,18
O=C(O)c1cc(NN=Nc2ccc(Br)cc2)cc([N+](=O)[O-])c1,-5,15,-15,52*,11,28
c1ccc2c(c1)COc1c3cc4c(cc3nn1-2)OCO4,.,.,59*,.,.,10
C#CCOc1ccc(/C=C2/C(=O)N(c3ccc(S(N)(=O)=O)cc3)N=C2C)cc1OC,.,.,-5,.,.,63*
Cc1ccccc1Nc1nc(-c2sc(NC(=O)c3ccccc3)nc2C)cs1,16,61*,.,80*,61*,.
COc1ccc(N2Cc3ccc(OC)c(OC)c3C2=O)cc1,.,-1,51*,5,-4,-93
O=C(NCCc1ccc(F)cc1)C1CCC(=O)N(CC2CCCCC2)C1 (centres undefined),.,.,-15,.,.,11
O=C(COc1ccc2c(c1)OCO2)Nc1cccc(F)c1,.,32,-2,45,29,4
COCCNc1c(-c2cc3ccc(C)c(C)c3[nH]c2=O)nc2ccccn12,14,-9,61*,-2,-11,-16
CCn1c(COc2ccccc2OC)nc2ccccc21,.,-3,-1,9,-11,8
O=C(CCl)Nc1c(C(=O)Nc2ccc3c(c2)OCCO3)oc2ccccc12,.,-3,61*,-5,-2,-51
Cc1c(C(=O)N2CCCC(C)(C(=O)NS(=O)(=O)C3CC3)C2)oc2ccccc12 (centres undefined),.,.,0,.,.,18
Cc1ccc(C(=O)c2no[n+]([O-])c2C(=O)c2ccc(C)cc2)cc1,10,10,93*,-1,2,22
O=C(c1cc(-c2ccccc2)on1)N1CCCC1,-4,46,22,17,1,26
CCOC(=O)CC(C)(C)/C(C)=N/Nc1ccc([N+](=O)[O-])cc1[N+](=O)[O-],0,9,-11,11,4,19
CCOC(=O)c1c(C)nc2c(c1-c1cc(OC)ccc1OC)C(=O)c1ccccc1-2,-4,-7,68*,1,-4,23
Cc1cccc2c1c1ccc3c(c1n2C)C(=O)C=CC3=O,5,.,33,.,.,-296
N/C(=N\OC(=O)c1cccc2ccccc12)c1cccnc1,18,8,6,14,7,-238
COc1cccc(NC(=O)CSC2=NN3CCCC(=O)N=C3S2)c1,.,-2,-3,12,3,13
O=C(COc1ccc(Br)cc1Cl)NC(=S)Nc1ccccn1,.,-3,22,-8,6,8
COc1cc(C(=O)NCCCC2CCCC2)ccc1OC1CCN(C(C)=O)CC1,.,-15,-6,-19,-2,13
Cc1ccnc(NS(=O)(=O)c2ccc(NC(=O)c3cc(-c4ccc(Br)cc4)nc4ccccc34)cc2)n1,12,4,-6,-26,-4,2
CCNC(=O)NC(=O)C(C)Sc1nc2ccccc2c(=O)n1-c1cccnc1 (centres undefined),.,-2,-10,-13,4,5
COC(=O)[C@@H]1Cc2c([nH]c3ccccc23)C(C)(C)N1C(=O)CCl,.,-2,96*,3,7,8
NC(=O)c1ccc(Oc2ccc(C(N)=O)cc2)cc1,-21,-9,2,-5,-7,21
Cc1ccc([N+](=O)[O-])cc1N=Nc1c(-c2ccc([N+](=O)[O-])cc2)[nH]n(C(N)=S)c1=O,35,.,50*,.,.,32

# Screens: PubChem, Sanford-Burnham Center for Chemical Genomics
